About 14,000 (4.5%) of roughly 310,000 compounds showed an effect of 50% or more. Effects have a minus sign here. The entries come from a sample that favours strong results as a whole.
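Further: peak tail current of the secondary pulse compared with the same well before compound.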

Sequence of human ether-à-go-go-related gene (hERG) potassium channel (Q12809 whole entry, looked up): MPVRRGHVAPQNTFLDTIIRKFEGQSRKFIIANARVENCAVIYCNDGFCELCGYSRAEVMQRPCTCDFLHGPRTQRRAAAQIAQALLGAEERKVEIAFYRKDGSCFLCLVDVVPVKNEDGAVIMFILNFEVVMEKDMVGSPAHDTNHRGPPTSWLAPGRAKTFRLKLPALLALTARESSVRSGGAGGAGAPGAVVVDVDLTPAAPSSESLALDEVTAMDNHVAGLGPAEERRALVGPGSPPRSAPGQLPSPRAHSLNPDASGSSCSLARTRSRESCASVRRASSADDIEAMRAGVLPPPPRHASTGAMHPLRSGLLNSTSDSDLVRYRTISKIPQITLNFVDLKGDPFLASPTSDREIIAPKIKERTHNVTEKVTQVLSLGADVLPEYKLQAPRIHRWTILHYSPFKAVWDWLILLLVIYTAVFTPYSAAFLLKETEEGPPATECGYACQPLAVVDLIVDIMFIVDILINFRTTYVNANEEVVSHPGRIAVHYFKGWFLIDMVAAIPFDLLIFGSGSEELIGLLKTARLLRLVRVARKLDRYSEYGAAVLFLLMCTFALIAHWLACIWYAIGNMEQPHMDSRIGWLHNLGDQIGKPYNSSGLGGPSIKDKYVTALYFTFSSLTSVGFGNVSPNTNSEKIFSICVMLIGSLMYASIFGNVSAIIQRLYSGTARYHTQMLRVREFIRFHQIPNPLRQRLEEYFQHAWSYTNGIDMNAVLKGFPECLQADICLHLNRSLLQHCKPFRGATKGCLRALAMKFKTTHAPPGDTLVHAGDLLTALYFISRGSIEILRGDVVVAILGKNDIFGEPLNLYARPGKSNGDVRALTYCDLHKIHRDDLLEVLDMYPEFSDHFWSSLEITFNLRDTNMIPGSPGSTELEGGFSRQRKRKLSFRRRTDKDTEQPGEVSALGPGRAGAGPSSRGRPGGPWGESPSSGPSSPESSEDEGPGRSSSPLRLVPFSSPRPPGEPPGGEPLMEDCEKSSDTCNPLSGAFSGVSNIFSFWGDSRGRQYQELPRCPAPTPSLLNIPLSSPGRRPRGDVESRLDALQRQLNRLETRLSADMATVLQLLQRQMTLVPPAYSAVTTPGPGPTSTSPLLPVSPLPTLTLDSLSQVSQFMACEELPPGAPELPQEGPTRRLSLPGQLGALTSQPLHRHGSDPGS

This assay has as its target human ether-à-go-go-related gene (hERG) potassium channel (human, UniProt Q12809). The experiment in a line: primary screen, population patch clamp on CHO cells stably expressing hERG; higher = less effect of the substance.
Consider `CCN(CC(=O)Nc1ccc(OC(F)F)cc1)C1CCCCC1`, for which the “hERG current change (%, negative = inhibition) at 10uM” value is given as -73.5%.

With `O=C(Nc1ccc(Cl)cc1)Nc1ccccc1CC[N+](=O)[O-]`, the “hERG current change (%, negative = inhibition) at 10uM” value was found to be 7.79%. With `COc1cc(/C=N\NC(=O)c2ccc(C)nc2)ccc1OC(=O)c1ccc2c(c1)OCO2` the figure was -7.08%; with `N#Cc1ccc(OCC(O)CS(=O)(=O)c2ccccc2)cc1` (stereo not drawn), -21%; with `COc1ccc(CCn2c(SCCN3CCCCC3)nc3ccccc3c2=O)cc1OC`, -53.3%. As to `Cc1ccc(CCNC(=O)C2CC(c3ccccc3[N+](=O)[O-])=NO2)cc1` (stereo not drawn), the “hERG current change (%, negative = inhibition) at 10uM” value is reported as -20.7%. The figure for `CCCCc1ccc(NC(=O)CSc2nc(=O)n(CCN(CC)CC)c3c2CCCC3)cc1` is -66.7%; for `Cc1ccc2nc(SCC(=O)c3ccccc3)nc(=O)n2c1` it is -10.1%; for `CCOC(=O)c1sc2nc(CSc3ccccc3)nc(N3CCCN(C)CC3)c2c1C.O=C(O)C(=O)O` it is -70%. With `Br.CCCCCCCCCCn1ccc(=N)cc1` the figure was -72.9%; with `CCOc1ccc(NC(=S)N2CCC(c3ccc(C)cc3)C2)cc1` (stereo not drawn), -6.63%. The figure for `O=C(NCCc1ccccc1)C(=O)NCC(c1ccco1)N1CCOCC1` (stereo not drawn) is 23.8%. Turning to `O=C1CCC(C(=O)N2CCC(O)CC2)CN1CCc1ccc(Cl)cc1` (stereo not drawn), the “hERG current change (%, negative = inhibition) at 10uM” value is 1.38%.

For the molecule `Cc1ccc(-n2nc(C(=O)O)cc2-c2ccc(Cl)cc2)cc1`, the “hERG current change (%, negative = inhibition) at 10uM” value is reported as 24.9%. The figure for `O=C(c1c[nH]c2ccccc12)C(O)C(c1ccccc1)N1CCOCC1` (stereo not drawn) is -0.703%. Consider `Cc1cc(NC(=O)c2cccc3c2C(=O)N(C2CCCCC2)C3)ccc1Br`, for which the “hERG current change (%, negative = inhibition) at 10uM” value is given as 13%. In the case of `Cc1ccc(Cn2nnnc2CN2CCC(NC(=O)c3ccc(Br)cc3)CC2)cc1`, the “hERG current change (%, negative = inhibition) at 10uM” value is -44.7%. With `OC(CNCc1ccc(F)cc1)(c1ccccc1)c1ccc(F)cc1` (stereo not drawn) the figure was -33.8%; with `CCN1CCN(C(c2cccs2)C(C)NC(=O)C(C)C)CC1` (stereo not drawn), 9.03%. With `O=C(CCN1CCN(C(=O)c2ccccc2)CC1)c1ccc(Br)cc1` the figure was -29.5%; with `CCc1ccc(CN(C)C(=O)CCc2nnc(CCc3ccccc3OC)o2)nc1`, -1.47%; with `Cn1cnnc1-c1cccc(NS(=O)(=O)c2ccc(N3CCCC3=O)cc2)c1`, 9.92%. With `CCC(c1nnnn1CS(=O)(=O)c1ccc(C)cc1)N1CCN(c2nc3ccccc3s2)CC1` (stereo not drawn) the figure was -4.38%; with `CCOC(=O)C1CCCN(C(=O)c2ccc(Cl)c(S(=O)(=O)N3CCCCCC3)c2)C1` (stereo not drawn), -70.7%. On to `N#Cc1c(-c2ccccc2)nc(SCC(=O)Nc2ccc(OC(F)(F)Cl)cc2)[nH]c1=O`, for which the “hERG current change (%, negative = inhibition) at 10uM” value is recorded as 28.5%. Consider `O=C1Cc2ccccc2Sc2ccc(Cl)cc21`, for which the “hERG current change (%, negative = inhibition) at 10uM” value was 16%. The figure for `Cc1[nH]c2ccccc2c1C(=O)/C=C/c1ccccc1` is 8.96%. The figure for `Cc1ccc(C(=O)N/C(=C\c2cn(S(=O)(=O)N(C)C)c3ccccc23)C(=O)NCCCN2CCOCC2)cc1` is -18.7%; for `COc1ccc(NC(=O)CN2CCN(c3c(C)cccc3C)CC2)cc1` it is -24.4%; for `CN(CCNC(=O)CN1CCN(Cc2ccccc2Cl)C1=O)Cc1ccccc1` it is -30.4%. The figure for `CCN1/C(=C/C=C/c2oc3ccc(-c4ccccc4)cc3[n+]2CC)Oc2ccc(-c3ccccc3)cc21.CCOS(=O)(=O)[O-]` is -2.14%. On to `Cc1nc(Nc2ccc(C(=O)O)cc2)sc1-c1ccccc1`, for which the “hERG current change (%, negative = inhibition) at 10uM” value is -76.5%. With `Cc1cccc(C(=O)N2CCC(c3nc4ccccc4s3)CC2)c1` the figure was -33.7%; with `COC(=O)c1ccc(CN2C(=O)c3ccccc3C2=O)cc1`, 8.01%; with `Cc1ccc(Cl)cc1NC(=O)COC(=O)C1CC1`, -5.31%. With `O=C1NNC(=O)C1c1ccccc1` the figure was 25.7%. The figure for `CCN1/C(=C/c2ccc3cc(C)ccc3[n+]2CC)Sc2ccccc21.[I-]` is -90.6%; for `CC(C)(C)OC(=O)N1CCCN(C(=O)Nc2cccc(Cl)c2)CC1` it is -4.88%.

For the molecule `CCOc1cc2oc(=O)c3c(c2cc1Cl)CCC3`, the “hERG current change (%, negative = inhibition) at 10uM” value was 7.75%. Turning to `O=C(c1ccco1)N1CCN(c2cccc(Cl)c2)CC1`, the “hERG current change (%, negative = inhibition) at 10uM” value came to -11.5%. The figure for `Cc1ccc(OCc2cc(C(=O)N(C)CC3CCOCC3)no2)cc1C` is -13.1%; for `O=C(O)C1CC(=O)N(c2ccc(F)cc2)C1` (stereo not drawn) it is 14.1%.

With `CN1CCN(c2ccccc2NC(=O)c2ccc([N+](=O)[O-])cc2Cl)CC1`, the “hERG current change (%, negative = inhibition) at 10uM” value was -34.9%. In the case of `O=C(c1c[nH]c2ccccc12)N1CCN(Cc2ccccc2)CC1`, the “hERG current change (%, negative = inhibition) at 10uM” value is on record as -13.5%. With `CC(=O)Nc1ccc(NC(=O)C(C)OC(=O)CNC(=O)c2sc3ccccc3c2Cl)cc1` (stereo not drawn) the figure was 18.6%; with `CCCC(OC(=O)CC1Sc2ccccc2NC1=O)C(=O)NCc1ccco1` (stereo not drawn), -13.8%; with `CCn1ccnc1CN1CCCC(C(=O)c2ccc(SC)cc2)C1` (stereo not drawn), -58.3%. Take `CN(CC(=O)Nc1ccc(F)cc1)C(=O)COC(=O)c1cc([N+](=O)[O-])ccc1N1CCOCC1`: the “hERG current change (%, negative = inhibition) at 10uM” value is reported as -64.3%. The figure for `O=C(CSc1nc2ccccc2c(=O)n1CCCN1CCOCC1)NC12CC3CC(CC(C3)C1)C2` is -67.8%.

For the molecule `O=C(NC1CCSc2ccccc21)c1cc(S(=O)(=O)N2CCOCC2)ccc1Cl` (stereo not drawn), the “hERG current change (%, negative = inhibition) at 10uM” value is -18%.

Turning to `CCc1ccccc1Nc1nc(N)nc(COC(=O)CCNS(=O)(=O)c2ccccc2)n1`, the “hERG current change (%, negative = inhibition) at 10uM” value is given as -62.7%. With `C=C(C)COc1ccc(-c2[nH]ncc2-c2ccc(OC)c(OC)c2)c(O)c1`, the “hERG current change (%, negative = inhibition) at 10uM” value was -0.891%. As for `CCc1ccc(OCC(O)CN2CCN(c3ccccc3)CC2)cc1.Cl` (stereo not drawn), the “hERG current change (%, negative = inhibition) at 10uM” value is -60.3%. With `CC1(C(=O)N2CCC(CC3CC(c4ccc(Cl)cc4)=NO3)(C(=O)NCC3CCCCC3)CC2)CC1` (stereo not drawn) the figure was -40.8%; with `CC1CCCC(C)N1C(=O)CSc1nc2c(c(=O)n(C)c(=O)n2C)n1C` (stereo not drawn), 5.34%. The figure for `CCOC(=O)C1CCN(c2nc3cc(OC)ccc3cc2C#N)CC1` is -16%. The figure for `Cc1ccccc1NC(=S)N(CCCN1CCC(C)CC1)Cc1ccco1` is -47.9%; for `Cc1ccc2[nH]c3c(=O)n(CCCN4CCN(C)CC4)cnc3c2c1` it is -37%.

Regarding `N#Cc1ccc(NC(=O)CN2C(=O)NC(Cc3ccccc3)C2=O)cc1` (stereo not drawn), the “hERG current change (%, negative = inhibition) at 10uM” value is given as -57.7%. With `O=C(O)CCc1nnc2n(Cc3ccc(F)cc3)c(=O)c3ccccc3n12` the figure was 6.3%.

(Values after PMC4336329 (PLoS ONE, 2015).)
